The list is not random: actives were taken first. Their share in the collection is about 2.4%.
Pol kappa inh: inhibitors of human DNA polymerase kappa. Q9UBT6. AID 588579. Potency, µM (series often up to 107 µM), for the others: at the highest dose activity, negative = inhibition, usual class: inhibitors. 400,000 tested, 0.53% active. purified Pol kappa, fluorescent DNA synthesis assay, 10 min; note: % is set by controls: 0 for no effect and ±100 for the full control effect
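Inhibition of 10 nM Pol kappa is measured by a fluorescent read-out at 0 and 10 min following addition of 50 nM substrate (final), with a 15-min room-temperature compound preincubation.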
WRN inhibitor: inhibitors of human WRN helicase. Q14191. WRN helicase unwinding, fluorescent forked duplex, kinetic. Potency, µM (series often up to 114 µM), without a hit: at the top dose activity change, negative = inhibition, most hits filed as inhibitors. 360,000 tested, 0.46% active. AID 651768; note: % is set by controls: 0 for no effect and ±100 for the full control effect; nearly all actives have a fitted effect of over 55% in size
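WRN at 20 nM final preincubated with compound 15 min at room temperature; reaction started with 100 nM fluorophore/quencher forked duplex oligonucleotide and 2 mM ATP final. Unwinding followed kinetically by red fluorescence (ex 525, em 598 nm).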
POLI inh: inhibitors of human DNA polymerase iota; Q9UNA4; Pol iota fluorescent replication assay, 10 min; Potency, µM (series often up to 115 µM), for inactives: at the top dose activity, negative = inhibition, usual class: inhibitors; 390,000 tested, 1% active; AID 588590
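Fluorescent replication assay read twice, at 0 min and 10 min after adding 50 nM (final) substrate. Enzyme (10 nM) and compounds were first incubated 15 min at room temperature; enzyme-free buffer wells were negative controls.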
Pol beta inh: inhibitors of human DNA polymerase beta; Pol beta primer extension/strand displacement, fluorescence kinetic; Potency, µM (doses to about 114 µM), without a hit: at the top dose activity change, negative = inhibition, hits mostly inhibitors; 340,000 tested, 1.3% active; note: % is set by controls: 0 for no effect and ±100 for the full control effect
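Curves were derived by four-parameter Hill fits of normalized qHTS data. The kinetic fluorescent primer-extension read was taken at 0 and 10 min after 50 nM substrate, following a 15 min room-temperature preincubation of 10 nM enzyme with compounds.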
POLH inh: DNA polymerase eta (human) inhibition; Q9Y253; recombinant Pol eta, fluorescent DNA replication assay; Potency, µM (doses to about 114 µM), inactives show at the highest dose activity change, negative = inhibition, usual class: inhibitors; 390,000 tested, 1.2% active; AID 588591; note: % is set by controls: 0 for no effect and ±100 for the full control effect
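Fluorescent replication assay: 50 nM final substrate added after a 15 min room-temperature compound preincubation with 10 nM enzyme. Signal taken at 0 min and again at 10 min.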
FEN1 inhibitor: human FEN1 inhibition; Recombinant FEN1 flap cleavage, fluorescence, 15 min; Potency, µM (series often up to 114 µM), without a hit: at the highest dose activity change, negative = inhibition, actives largely listed as inhibitors; 390,000 tested, 0.35% active; note: % is set by controls: 0 for no effect and ±100 for the full control effect; nearly all actives have a fitted effect of over 65% in size
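Nuclease activity of 10 nM FEN1 was measured after 15 min of room-temperature exposure to titrated compounds, by adding 50 nM flap substrate and reading plates at 0 and 15 min.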
* marks the source's active call; other numbers are inactive results; ? = inconclusive; / = no result shown; [ ] = dose if it differs, or a comment. Calls come from the whole dose curve; as a rule, active = well fitted curve in the direction sought with a large enough effect; inconclusive = small, poorly fitted or top-dose-only effect, or another doubt; inactive = no such curve, though single readings can be large; an effect the other way counts as inactive or inconclusive. Potency is the fitted concentration of half-maximal effect.

SMILES	Pol kappa inh	WRN inhibitor	POLI inh	Pol beta inh	POLH inh	FEN1 inhibitor
O=C(O)c1cc(NCc2cc(O)ccc2O)ccc1O	50.1µM*	/	17.8µM*	/	/	8.91µM*
O=S(=O)(c1ccc(-c2ccon2)s1)N1CCN(c2ccncc2)CC1	-5.9%	-10.4%	39.8µM*	12.7%	-34.7%	-7.5%
O=C(COC(=O)CC1CCCC1)Nc1cc2c(cc1Cl)C(=O)c1ccccc1C2=O	-20.6%	-18.8%	-14.9%	39.8µM*	?	7.2%
COc1ccc(C(C)=O)cc1COC(=O)CNC(=O)c1ccc(F)cc1	-11.9%	-0.1%	16.5%	-1.1%	-17.3%	-3.3%
O=C1c2ccccc2-c2c1cccc2C(=O)N1CCN(C(=O)c2ccco2)CC1	-7.5%	-0.9%	4.7%	3.0%	-16.0%	1.3%
COc1ccc(NC(=O)CSc2nc(O)cc(=O)n2C)cc1	?	?	?	-0.3%	-1.3%	?
COC1=CC(=O)C=C(OC)C1=O	-7.4%	44.7µM*	?	/	-12.4%	?
N#C/C(=C/c1cccn1-c1cccc(C(=O)O)c1)c1ccc(F)cc1	?	-2.1%[11.6 µM]	25.1µM*	31.6µM*	25.1µM*	14.9%
Cc1ccc(NC(=O)Nc2cn(C)c(=O)c3ccccc23)c(Cl)c1	-14.4%	/	70.8µM*	?	4.9%	15.1%
O=C1N=c2ccc([N+](=O)[O-])cc2=C1c1sc(=O)[nH]c1O	89.1µM*	?	15.2%	1.1%	-19.4%	?
Cc1cc(S(=O)(=O)Nc2cccc(Cl)c2)c(C)s1	5.1%	-9.6%	49.2%	-7.2%	-18.1%	3.3%
COc1cc(/C=C2/C(=O)N(c3ccc(C)c(C)c3)N=C2C)cc([N+](=O)[O-])c1O	13.3%	-11.5%	-11.8%	6.4%	-14.5%	1.4%
Oc1ccc(/C=N/NC(=S)Nc2cccnc2)c(O)c1	-6.2%	-6.5%	7.3%	11.1%	-13.1%	-13.9%
O=C(CSc1nnc(-c2ccncc2)n1-c1ccc(F)cc1)NC(=O)NCc1ccco1	?	?	20µM*	28.2µM*	79.4µM*	-32.1%
COCc1cc(/C=N\NC(=O)c2ccc(Cl)cc2)ccc1OC	-6.3%	-3.9%	145.8%	22.9%	-11.6%	0.9%
C=CCNC(=O)[C@@H]1CSC2c3ccc(OC)c(OC)c3C(=O)N21 (some centres undefined)	-5.5%	-8.0%	39.8µM*	-17.2%	?	-4.9%
COc1cc(/C=C/[N+](=O)[O-])ccc1OCc1cccc(C(=O)O)c1	25.1µM*	20µM*	?	31.6µM*	31.6µM*	50.1µM*
CCOC(=O)c1cnn(-c2nc(SC)nc3sc4c(c23)CCC4)c1N	-15.1%	-7.6%	?	10µM*	?	-3.3%
Cc1sc2nc3c(SC(C)C(=O)O)cc(C(=O)c4ccccc4O)cn3c(=O)c2c1C (centres undefined)	-24.9%	?	?	?	?	-27.6%
CCOc1cc(/C=C2/C(=N)N3C(=NC2=O)SN=C3S(=O)(=O)CC)ccc1OC(=O)c1ccco1	4.4%	-9.9%	?	-9.1%	79.4µM*	-3.7%
COc1ccc2cc3cc(C(=O)NCc4ccco4)oc3nc2c1	?	?	?	22.4µM*	15.8µM*	?
COC(=O)c1cccc(-n2c(C)cc(/C=C3\SC(=O)NC3=O)c2C)c1	/	-13.1%	/	/	-0.2%	/
Cc1ccc(NC(=O)CN(c2ccccc2)S(=O)(=O)N(C)C)cc1C	-0.9%	-14.2%[57.1 µM]	-11.8%	7.2%	-12.2%	6.9%
COc1cc(/C=C/c2cc[n+](C)cc2)ccc1OCC(=O)Nc1ccc(Cl)c(Cl)c1	-12.2%	3.6%[11.6 µM]	64.2%	56.2µM*	89.1µM*	?
Cc1ccc2c(C)nc(Nc3nc(CSc4nnc(C)s4)cc(=O)[nH]3)nc2c1	14.4%	14.4%	37.6%	253.4%	29.1%	?
SMILES	Pol kappa inh	WRN inhibitor	POLI inh	Pol beta inh	POLH inh	FEN1 inhibitor
Cn1c(SCc2nc3ccccc3[nH]2)nnc1-c1cccnc1	-7.8%	0.0%	18.6%	12.0%	-18.3%	6.1%
COc1ccc(NC(=O)c2cc3c(COC(C)=O)cnc(C)c3oc2=Nc2cccc(C(=O)O)c2)c(OC)c1	-5.7%	-6.8%	-22.9%	-26.3%	3.16µM*	?
CC(C)C(=O)N1CCC2(CC1)Oc1ccc(F)cc1C(=O)C21CC(c2ccc(Cl)cc2)=NO1 (centres undefined)	2.6%	-2.4%	?	7.5%	-11.9%	7.4%
CC1=NN(c2ccccc2)C(=O)/C1=C\c1ccc(Oc2ccc([N+](=O)[O-])cc2[N+](=O)[O-])cc1	-13.0%	-35.7%[57.1 µM]	1.78µM*	-2.8%	50.1µM*	-9.6%
Cc1oc(-c2cccc(Cl)c2)nc1CN1CCC(C(=O)NC(C)C)CC1	-19.6%	/	89.1µM*	14.6%	-16.1%	-3.6%
CC1Cc2ccccc2N1C(=O)c1ccc(N2CCCCC2)c([N+](=O)[O-])c1 (centres undefined)	-21.6%	-5.3%	0.3%	1.7%	-18.1%	-5.8%
O=C(COC(=O)c1ccc(S(=O)(=O)NCc2ccco2)cc1)NCC1CCCCC1	-30.9%	?	?	35.5µM*	?	8.0%
CCOC(=O)C1CCN(Cc2nnnn2CCc2ccccc2)CC1	1.4%[60.1 µM]	-3.5%	18.7%	-18.5%	-0.2%	22.2%
COc1ccc(CSc2nncn2N)cc1Br	-6.1%	-5.0%	8.8%	26.9%	-6.4%	-4.8%
O=C1OC2(c3ccc(O)cc3Oc3cc(O)ccc32)c2ccccc21	29.9µM*	/	/	/	/	/
COc1ccc(NS(=O)(=O)c2ccc(OC)c(N(C)S(=O)(=O)c3ccc(Cl)cc3)c2)cc1	-14.3%	-17.2%	89.1µM*	-16.7%	-19.7%	-12.8%
C/C=C/CSc1nc2c(c(=O)[nH]c(=O)n2C)n1CCC	-23.9%	-26.8%	0.0%	0.5%	-1.5%	-0.6%
COc1cccc2c1Oc1ncccc1N(c1ccc(C(=O)NCc3cccc(C)c3)s1)C2	?	/	89.1µM*	26.5%	-13.0%	-15.1%
CCN(CC)S(=O)(=O)c1ccc(C(=O)NCc2ccc3c(c2)cc(C)n3C)cc1	-29.7%	50.1µM*	?	-0.4%	-19.5%	?
Cc1ccc(S(=O)(=O)N2CCN(C(=O)Cc3ccc(S(=O)(=O)N4CCOCC4)s3)CC2)cc1	3.9%	11.0%	1.5%	10.1%	2.8%	-15.9%
